The source of these data is PubChem BioAssay.

Broadly, the inhibition is the relative decrease from the control value, in per cent.

A number with no mark means an inactive call. For some of these results: Results with a measured potency or affinity are listed apart. The source made the active and inactive calls. Unless noted, how the calls were made is not given here.

A short description of assay [1]: antimalarial activity against Dd2 strain (AID 2302;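 active means growth inhibition above 50% at the single 2 µM test dose, taken to imply half-maximal potency below 2 µM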;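 further: 0% = DMSO untreated growth and 100% = chloroquine plus artemisinin killed control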). Conditions: P. falciparum Dd2 in RBCs, LDH growth readout, 72 h; at 2 µM; active compounds read high.
Assay [2] in a line: human hepatoma cell viability loss – ATP luminescence, cytotoxicity control for P. falciparum antimalarial project, primary screen (AID 2303;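 active means inhibition above 50%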;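 further: 0% = DMSO wells and 100% = digitonin-killed cells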). Particulars: HepG2 viability, 24-48 h, at 10 µM, active compounds read high.
Assay [3] has as its target L-lactate dehydrogenase (Plasmodium falciparum (isolate CDC / Honduras)) (UniProt Q27743). Description: PfLDH activity inhibition – cell lysate, 3D7 strain, counter-screen for P. falciparum growth inhibition project (AID 2304).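 Further: 0% = vehicle and 100% = reference inhibitor.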 Conditions: P. falciparum 3D7 crude extract, LDH APAD/NBT absorbance; at 2 µM; active compounds read high. Background: A counterscreen serves to expose hits that act by an unwanted route or on another target.

A short description of assay [4]: inhibition of 3D7 malaria parasite growth – strain 3D7 (AID 2306).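 Further: 0% = DMSO wells and 100% = chloroquine plus artemisinin control wells.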 Conditions: P. falciparum 3D7 erythrocytic growth, LDH absorbance, 72 h; at 2 µM; active compounds read high.
Assay [5] deals with Calcium-dependent protein kinase 1 (Plasmodium falciparum (isolate 3D7)) (UniProt P62344). In words: PfCDPK1 kinase inhibitors, biochemical, TCAMS library (AID 1159585; cut-off not given, nearly all actives have IC50 up to about 0.98 µM;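 further: inhibitors leave more ATP so luminescence rises with inhibition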). Particulars: recombinant PfCDPK1, Kinase-Glo ATP depletion luminescence.
The target of assay [6] is Plasmodium falciparum protein kinase 6 (PK6, PF3D7_1337100) (UniProt Q8IDW1). In words: PfPK6 kinase inhibitors, biochemical, TCAMS library (AID 1159586). Particulars: recombinant PfPK6, Kinase-Glo ATP depletion luminescence. On the technique in general: Kinase-Glo measures the ATP left after a reaction by luminescence.
The target of assay [7] is Protein kinase 7 (PK7), Plasmodium falciparum 3D7 (PF3D7_0213400) (UniProt Q7YTF7). Description: inhibition of Plasmodium PK7 catalytic activity – biochemical, TCAMS antimalarial set, Kinase-Glo luminescence (AID 1159587). Particulars: recombinant PfPK7, Kinase-Glo ATP depletion luminescence.
Assay [8] addresses Calcium-dependent protein kinase 4 (Plasmodium falciparum (isolate 3D7)) (UniProt Q8IBS5). Description: PfCDPK4 kinase inhibitors, biochemical, TCAMS library (AID 1159588; cut-off not given, nearly all actives have IC50 up to about 0.91 µM). Particulars: recombinant PfCDPK4, Kinase-Glo ATP depletion luminescence.

Chain of Calcium-dependent protein kinase 4 (Plasmodium falciparum (isolate 3D7)) (Q8IBS5 whole entry, looked up): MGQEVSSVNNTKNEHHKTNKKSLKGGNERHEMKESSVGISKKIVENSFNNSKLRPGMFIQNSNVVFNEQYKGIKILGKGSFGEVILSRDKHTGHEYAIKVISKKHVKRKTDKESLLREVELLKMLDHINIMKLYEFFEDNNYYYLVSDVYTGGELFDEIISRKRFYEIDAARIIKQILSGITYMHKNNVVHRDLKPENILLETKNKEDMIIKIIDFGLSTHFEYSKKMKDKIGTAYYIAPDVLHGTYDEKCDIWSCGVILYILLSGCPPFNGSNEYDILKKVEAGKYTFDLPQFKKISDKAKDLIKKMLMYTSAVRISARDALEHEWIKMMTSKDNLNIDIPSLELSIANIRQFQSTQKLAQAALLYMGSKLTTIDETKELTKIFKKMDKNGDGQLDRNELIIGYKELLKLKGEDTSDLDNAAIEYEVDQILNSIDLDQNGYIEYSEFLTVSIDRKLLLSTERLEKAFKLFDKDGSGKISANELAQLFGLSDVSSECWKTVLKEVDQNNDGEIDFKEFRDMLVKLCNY
Chain of Protein kinase 7 (PK7), Plasmodium falciparum 3D7 (PF3D7_0213400) (Q7YTF7 1-343): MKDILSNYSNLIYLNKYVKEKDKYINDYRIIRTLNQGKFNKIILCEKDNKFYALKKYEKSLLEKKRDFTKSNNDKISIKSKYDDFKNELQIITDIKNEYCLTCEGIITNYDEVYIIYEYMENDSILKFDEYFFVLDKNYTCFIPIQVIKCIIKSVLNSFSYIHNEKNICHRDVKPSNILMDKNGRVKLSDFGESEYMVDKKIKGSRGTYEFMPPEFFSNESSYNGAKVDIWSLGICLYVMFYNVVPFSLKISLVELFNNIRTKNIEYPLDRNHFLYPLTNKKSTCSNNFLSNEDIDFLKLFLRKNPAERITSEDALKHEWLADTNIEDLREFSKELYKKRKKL
Chain of Calcium-dependent protein kinase 1 (Plasmodium falciparum (isolate 3D7)) (P62344 whole entry, looked up): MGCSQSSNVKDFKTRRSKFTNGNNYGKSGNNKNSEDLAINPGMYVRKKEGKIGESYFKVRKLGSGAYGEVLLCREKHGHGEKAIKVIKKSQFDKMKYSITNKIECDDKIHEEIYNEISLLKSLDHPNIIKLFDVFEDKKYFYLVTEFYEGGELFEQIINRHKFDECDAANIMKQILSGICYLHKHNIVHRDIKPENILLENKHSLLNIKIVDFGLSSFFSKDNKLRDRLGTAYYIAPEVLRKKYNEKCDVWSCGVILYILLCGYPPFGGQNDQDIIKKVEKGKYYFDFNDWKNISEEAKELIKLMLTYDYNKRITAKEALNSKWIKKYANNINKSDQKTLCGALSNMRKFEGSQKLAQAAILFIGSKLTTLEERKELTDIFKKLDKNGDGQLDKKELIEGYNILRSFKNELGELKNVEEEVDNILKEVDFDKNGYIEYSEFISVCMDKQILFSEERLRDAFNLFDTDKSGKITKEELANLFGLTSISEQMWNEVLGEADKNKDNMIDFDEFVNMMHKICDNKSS
Chain of Plasmodium falciparum protein kinase 6 (PK6, PF3D7_1337100) (Q8IDW1 1-305): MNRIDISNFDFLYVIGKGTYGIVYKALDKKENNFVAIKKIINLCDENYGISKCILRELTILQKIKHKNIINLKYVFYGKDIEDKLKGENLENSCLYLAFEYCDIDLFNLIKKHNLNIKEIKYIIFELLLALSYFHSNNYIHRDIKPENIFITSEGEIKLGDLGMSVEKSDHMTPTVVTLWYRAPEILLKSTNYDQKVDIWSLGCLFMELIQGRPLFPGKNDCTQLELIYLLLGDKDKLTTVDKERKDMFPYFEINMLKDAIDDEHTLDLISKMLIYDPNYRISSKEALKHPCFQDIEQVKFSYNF
Chain of L-lactate dehydrogenase (Plasmodium falciparum (isolate CDC / Honduras)) (Q27743 whole entry, looked up): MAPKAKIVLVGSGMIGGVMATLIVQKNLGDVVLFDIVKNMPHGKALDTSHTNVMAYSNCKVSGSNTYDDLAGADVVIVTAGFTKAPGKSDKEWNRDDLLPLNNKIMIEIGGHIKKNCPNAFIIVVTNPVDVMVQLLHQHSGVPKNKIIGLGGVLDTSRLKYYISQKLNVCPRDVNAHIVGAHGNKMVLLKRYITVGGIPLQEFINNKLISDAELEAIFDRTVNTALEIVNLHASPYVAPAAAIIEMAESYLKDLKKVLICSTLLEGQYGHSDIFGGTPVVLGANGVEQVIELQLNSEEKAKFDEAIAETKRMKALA

As for `COc1ccc2c(NN=Cc3ccc(OC)c4ccccc34)cc(C)nc2c1`, the growth inhibition in assay [1] is 99% (active); in assay [4] it was 101% (active). Besides, the results for the inhibition in assay [2] and in assay [3] were 3% and -4%, respectively. The result in assay [5], in assay [6], in assay [7] and in assay [8] was inactive.

On to `COc1ccc2nccc(N3CCC(NCCNCc4ccc5c(n4)NC(=O)CS5)C3)c2n1` (stereo not given), for which the growth inhibition in assay [1] is 5%; in assay [4], 100% (active). Also, the inhibition in assay [2] and in assay [3] was -4% in each case. For the same compound, the outcome in assay [5], in assay [6], in assay [7] and in assay [8] was inactive.

As for `Cn1cccc1CCNCc1ccc(-c2cccc(-c3nc4ccc(F)cc4[nH]3)c2)cc1`, the growth inhibition is 43% in assay [1] and 93% (active) in assay [4]. For the same compound, the values for the inhibition in assay [2] and in assay [3] were -2% and 1%, respectively. Besides, the result in assay [5], in assay [6], in assay [7] and in assay [8] was inactive.

Regarding `O=C(N[C@@H](Cc1ccccc1)C(=O)NCc1cccc(C(F)(F)F)c1)c1ccc(O)c(-c2ccc(Cl)c(Cl)c2)c1`, the values for the growth inhibition in assay [1] and in assay [4] were 97% (active) and 96% (active), respectively. The inhibition in assay [2] is -13%; in assay [3] it was -1%. The result in assay [5], in assay [6], in assay [7] and in assay [8] was inactive.

Regarding `Cc1cccc2[nH]c(-c3cccc(-c4ccc(NC(=O)CCc5cnc[nH]5)cc4)c3)nc12`, the growth inhibition in assay [1] is 92% (active); in assay [4], 102% (active). The inhibition in assay [2] is 3%; in assay [3] it was 6%. The result in assay [5], in assay [6], in assay [7] and in assay [8] was inactive.

Turning to `COc1cc(C)nc2ccc(NC(=O)COCC(=O)Nc3ccc4nc(C)cc(OC)c4c3)cc12`, the growth inhibition in assay [1] was 41%; in assay [4], 100% (active). Besides, the inhibition in assay [2] was 67% (active); in assay [3], 7%. Further, the result in assay [5], in assay [6], in assay [7] and in assay [8] was inactive.

For the compound `Cc1cccc2[nH]c(-c3ccc(-c4ccc(CN5CCN(c6ccc(C#N)cn6)CC5)cc4)s3)nc12`, the growth inhibition in assay [1] is 44%; in assay [4], 98% (active). Moreover, the inhibition was 10% in assay [2] and 2% in assay [3]. Besides, the result in assay [5], in assay [6], in assay [7] and in assay [8] was inactive.

Consider `O=C(c1ccc(Cl)cc1Cl)N1CCCC(C(F)(F)F)C1` (stereo not given), for which the growth inhibition in assay [1] was 47%; in assay [4] it was 95% (active). Besides, the inhibition was 6% in assay [2] and 3% in assay [3]. Besides, the result in assay [5], in assay [6], in assay [7] and in assay [8] was inactive.

As to `N#Cc1ccc2c(c1)CCN(CCC1CCC(NC(=O)/C=C/c3ccc(Cl)c(Cl)c3)CC1)CC2` (stereo not given), the growth inhibition in assay [1] is 51% (active); in assay [4], 100% (active). The inhibition is 31% in assay [2] and -11% in assay [3]. Moreover, the result in assay [5], in assay [6], in assay [7] and in assay [8] was inactive.

With `COc1cccc(OC)c1C(=O)N1CCC2(CC1)C(=O)N(CC(=O)NC1CCCCC1)CN2c1ccccc1`, the growth inhibition in assay [1] was 91% (active); in assay [4] it was 92% (active). Also, the results for the inhibition in assay [2] and in assay [3] were 16% and 5%, respectively. The outcome in assay [5], in assay [6], in assay [7] and in assay [8] was inactive.

As for `CC1(C)N=C(N)N=C(N)N1OCCOc1cccc(C(F)(F)F)c1`, the growth inhibition is 97% (active) in assay [1] and 93% (active) in assay [4]. For the same compound, the inhibition in assay [2] is 67% (active); in assay [3] it was -2%. For the same compound, the result in assay [5], in assay [6], in assay [7] and in assay [8] was inactive.

For the compound `COc1cc(F)c2ncc(Cl)c(C(O)CN3CCC(NC(=O)c4ccc5c(n4)NC(=O)CO5)CC3)c2c1` (stereo not given), the growth inhibition in assay [1] was 100% (active); in assay [4] it was 102% (active). Also, the inhibition in assay [2] was 22%; in assay [3], -1%. Moreover, the result in assay [5], in assay [6], in assay [7] and in assay [8] was inactive.

`CCOC(=O)c1ccc(NC(=O)N(Cc2ccc(-c3cccc(CN4CCNCC4)c3)cc2)C2CCN(Cc3ccccc3)CC2)cc1`: the growth inhibition was 55% (active) in assay [1] and 100% (active) in assay [4]. Moreover, the inhibition was 19% in assay [2] and 4% in assay [3]. Besides, the outcome in assay [5], in assay [6], in assay [7] and in assay [8] was inactive.

In the case of `CCNc1cc(C(=O)N[C@@H](Cc2ccccc2)[C@H](O)CN[C@@H](C)c2cccc(OC)c2)cc(N2CCCC2=O)c1`, the growth inhibition is 65% (active) in assay [1] and 95% (active) in assay [4]. Moreover, the values for the inhibition in assay [2] and in assay [3] were 5% and -1%, respectively. Also, the result in assay [5], in assay [6], in assay [7] and in assay [8] was inactive.

Regarding `CN1CCC(NCc2cccc(-c3ccc(S(=O)(=O)NCc4ccccc4)c(F)c3)c2)CC1`, the growth inhibition in assay [1] and in assay [4] was 99% (active) in each case. Also, the inhibition in assay [2] is 94% (active); in assay [3] it was -8%. Besides, the outcome in assay [5], in assay [6], in assay [7] and in assay [8] was inactive.

`CO/C(=C\C=C\c1cc2cc(Cl)c(Cl)cc2[nH]1)C(=O)NCCCN1CCN(Cc2ccccc2)CC1`: the figures for the growth inhibition in assay [1] and in assay [4] were 65% (active) and 94% (active), respectively. In addition, the inhibition in assay [2] was 45%; in assay [3] it was -2%. Besides, the result in assay [5], in assay [6], in assay [7] and in assay [8] was inactive.

Consider `C[C@@H](COc1ccccc1)NCC(O)c1ccc([N+](=O)[O-])c(OCc2ccccc2)c1` (stereo not given in full), for which the values for the growth inhibition in assay [1] and in assay [4] were 64% (active) and 93% (active), respectively. Further, the inhibition is 5% in assay [2] and 7% in assay [3]. Besides, the outcome in assay [5], in assay [6], in assay [7] and in assay [8] was inactive.

Take `COc1ccccc1CNC(=O)c1ccc(N2CCN(c3ccncc3)CC2)cn1`: the growth inhibition in assay [1] is 17%; in assay [4], 96% (active). For the same compound, the inhibition in assay [2] was 16%; in assay [3], 2%. Further, the result in assay [5], in assay [6], in assay [7] and in assay [8] was inactive.

`COc1ccc(C=NNc2cc(C)nc3ccccc23)c(OC)c1`: the growth inhibition in assay [1] is 94% (active); in assay [4], 101% (active). Also, the inhibition in assay [2] was 24%; in assay [3] it was -2%. Moreover, the outcome in assay [5], in assay [6], in assay [7] and in assay [8] was inactive.

As to `O=C(NC1CC1)c1ccc(N2CCC(COc3cccc(F)c3)CC2)nc1`, the growth inhibition in assay [1] was 88% (active); in assay [4], 89% (active). For the same compound, the inhibition is 0% in assay [2] and 4% in assay [3]. Further, the outcome in assay [5], in assay [6], in assay [7] and in assay [8] was inactive.
